# Inconclusive results are not listed. Calls of active or inactive are those of the source. Rule for the calls, unless noted: active = hit-call score of the fitted dose curve at least 0.9, where 1 is the maximum; inactive = score below 0.9.
# What was measured:
# [1] = APR_HepG2_CellCycleArrest_24hr: Apredica 24-hour HepG2 Assay for Cell Cycle Arrest (AID 2282905); details: imaging, actives raise or lower the signal;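 note: cell cycle arrest scored as ratio of 2N to 4N nuclear DNA content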
# Method in brief: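 HepG2 cells were exposed to compounds at 0.39–200 uM (ten concentrations, duplicate) in 0.5% v/v DMSO for 24 hr. After formaldehyde fixation and Triton permeabilization, Hoechst 33342-stained nuclei were imaged at 20x; DNA content was quantified, with bidirectional fitting against DMSO.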
# [2] = APR_HepG2_NuclearSize_24hr: Apredica 24-hour HepG2 Assay for Nuclear Size (AID 2282907); details: high-content imaging, actives raise or lower the signal
# Method in brief: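 HepG2 human liver cells were exposed for 24 hr to compounds at 0.39–200 uM (ten concentrations, duplicate) in 0.5% v/v DMSO. They were then formaldehyde-fixed, Triton-permeabilized and Hoechst 33342-stained, and nuclear diameter was imaged at 20x. Bidirectional fits were made against DMSO.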
# [3] = APR_HepG2_CellLoss_24hr: Apredica 24-hour HepG2 Assay for Cell Loss (AID 2282908); details: high-content imaging;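 for AC50: fit in both directions so a hit may be cell loss or gain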
# Method in brief: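 Compounds were tested at 0.39–200 uM in duplicate with 0.5% v/v DMSO final. Cells were then fixed in 3.7% formaldehyde, Hoechst 33342 nuclei were imaged at 20x by HCS, and cell number was fitted bidirectionally against DMSO.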
# [4] = APR_HepG2_MicrotubuleCSK_24hr: Apredica 24-hour HepG2 Assay for Microtubule CSK Stabilty (AID 2282909); details: HepG2 microtubule cytoskeleton imaging, actives raise or lower the signal
# Method in brief: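 HepG2 cells exposed 24 h to compounds at 0.39–200 uM (duplicate, 0.5% v/v DMSO final), then fixed, permeabilized and immunostained for alpha-tubulin with Hoechst 33342. Cytoskeleton imaged at 20x; bidirectional fit versus DMSO baseline.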
# [5] = APR_HepG2_MitoticArrest_24hr: Apredica 24-hour HepG2 Assay for Mitotic Arrest (AID 2282910); details: high-content imaging, actives raise or lower the signal
# Method in brief: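 Compounds are dosed onto HepG2 cells across ten concentrations up to 200 uM for 24 hr. Cells are then fixed in 3.7% formaldehyde, permeabilised, and labelled for phospho-histone H3 and nuclei; images are scored by cell cycle analysis and fitted bidirectionally relative to DMSO.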
# [6] = APR_HepG2_MitoMembPot_24hr: Apredica 24-hour HepG2 Assay for Mitochondrial Membrane Potential (AID 2282911); details: imaging, actives raise or lower the signal
# Method in brief: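 Cells are dosed for 24 hr across 0.39 to 200 uM with solvent held at 0.5% DMSO. They are then stained with 250 nM MitoTracker Red CMXRos for 30 min, fixed in 3.7% formaldehyde and imaged.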
# [7] = APR_HepG2_MitoMass_24hr: Apredica 24-hour HepG2 Assay for Mitochondrial Mass (AID 2282912); details: high-content imaging, actives raise or lower the signal
# Method in brief: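 Human HepG2 liver cells were exposed for 24 hr to compounds at 0.39–200 uM (duplicates, 0.5% v/v DMSO final). They were stained live with 250 nM MitoTracker Red CMXRos for 30 min, fixed in 3.7% formaldehyde, and imaged by HCS fluorescence; signals were fitted bidirectionally against DMSO.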
# [8] = ACEA_ER_80hr: ACEA Biosciences xCELLigence Real-Time Cell Analysis on Estrogen Receptor Agonism for Proliferation (AID 2282667; active = hit-call score of the fitted dose curve at least 0.9, where 1 is the maximum); details: T47D proliferation, impedance (xCELLigence), 80 h
# Method in brief: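 Real-time electrical impedance tracked growth of the human breast line T47D, with the 80 h post-dosing value used. Dosing spanned eight 1:4 steps down from a 100 uM final top concentration, run in duplicate.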
# [9] = APR_HepG2_CellCycleArrest_72hr: Apredica 72-hour HepG2 Assay for Cell Cycle Arrest (AID 2282914); details: high-content imaging, actives raise or lower the signal
# Method in brief: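 Read-out is Hoechst-stained nuclear DNA content measured by automated fluorescence imaging (20x, six images per well), fitted in both directions relative to DMSO. Human HepG2 liver cells received 0.39–200 uM compound for 72 hr at 0.5% v/v DMSO.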
# [10] = APR_HepG2_p53Act_24hr: Apredica 24-hour HepG2 Assay for p53 Activation (AID 2282913); details: high-content imaging, actives raise or lower the signal;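 note: p53 protein immunofluorescence averaged per cell in HepG2 with Hoechst nuclei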
# Method in brief: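 Human HepG2 liver cells; 24 hr cpd treatment, 0.39–200 uM, 0.5% DMSO final. Fixed in 3.7% formaldehyde, permeabilized with 0.5% Triton X-100, stained with anti-p53/Cy5 plus Hoechst 33342. Six images per well at 20x; gain or loss vs DMSO.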
smiles,measurement,setting,value
C[C@]12C=CC(=O)C=C1CC[C@@H]1[C@@H]2C(=O)C[C@@]2(C)[C@H]1CC[C@]2(O)C(=O)CO,outcome,[1],inactive
same,outcome,[2],inactive
same,outcome,[3],inactive
same,outcome,[4],inactive
same,outcome,[5],inactive
same,outcome,[6],inactive
same,outcome,[7],inactive
CC(=O)OC/C=C(\C)CCC=C(C)C,outcome,[1],inactive
same,outcome,[2],inactive
same,outcome,[3],inactive
same,outcome,[4],inactive
same,outcome,[5],inactive
same,outcome,[6],inactive
same,outcome,[7],inactive
Nc1nc(N)c2nc(CNc3ccc(C(=O)N[C@@H](CCC(=O)O)C(=O)O)cc3)cnc2n1,outcome,[8],inactive
same,outcome,[1],inactive
same,outcome,[2],inactive
same,outcome,[3],inactive
same,outcome,[4],inactive
same,outcome,[5],inactive
same,outcome,[7],inactive
same,outcome,[9],inactive
CC(C)(C)c1cc(O)c(C(C)(C)C)cc1O,outcome,[8],inactive
same,outcome,[1],inactive
same,outcome,[2],inactive
same,AC50,[3],53.6 µM (active)
same,outcome,[4],inactive
same,AC50,[5],83.6 µM (active)
same,AC50,[7],82.8 µM (active)
same,AC50,[10],79.8 µM (active)
same,AC50,[9],51.3 µM (active)
CC1=C(/C=C/C(C)=C/C=C/C(C)=C/CO)C(C)(C)CCC1,outcome,[1],inactive
same,outcome,[2],inactive
same,AC50,[3],90.6 µM (active)
same,outcome,[4],inactive
same,AC50,[5],81.6 µM (active)
same,outcome,[6],inactive
same,AC50,[7],113 µM (active)
same,AC50,[10],85.8 µM (active)
same,AC50,[9],56.3 µM (active)
COc1cc(C=O)ccc1O,outcome,[1],inactive
same,outcome,[2],inactive
same,outcome,[3],inactive
same,outcome,[4],inactive
same,outcome,[5],inactive
same,outcome,[6],inactive
same,outcome,[7],inactive
same,outcome,[10],inactive
COc1cc(-c2nc(NC(=O)c3cc4cc(C)cc(C)c4n3CC(=O)O)sc2CCC2CCCCC2)c(OC)cc1Cl,outcome,[8],inactive
same,AC50,[1],38.6 µM (active)
same,AC50,[2],61.4 µM (active)
same,AC50,[3],29.3 µM (active)
same,AC50,[4],26.5 µM (active)
same,AC50,[5],35.1 µM (active)
same,AC50,[7],14.4 µM (active)
same,AC50,[10],43.4 µM (active)
same,AC50,[9],23.4 µM (active)
COc1cccc2c1C(=O)c1c(O)c3c(c(O)c1C2=O)C[C@@](O)(C(=O)CO)C[C@@H]3O[C@H]1C[C@H](N)[C@H](O)[C@H](C)O1,outcome,[8],inactive
same,AC50,[1],4.04 µM (active)
same,outcome,[2],inactive
same,outcome,[3],inactive
same,outcome,[4],inactive
same,AC50,[5],1.72 µM (active)
same,AC50,[7],24.6 µM (active)
same,AC50,[10],0.276 µM (active)
same,AC50,[9],3.58 µM (active)
CCCc1cc(=O)[nH]c(=S)[nH]1,AC50,[8],0.747 µM (active)
same,outcome,[1],inactive
same,outcome,[2],inactive
same,outcome,[3],inactive
same,outcome,[4],inactive
same,outcome,[5],inactive
same,outcome,[7],inactive
same,outcome,[10],inactive
same,outcome,[9],inactive
Cc1ccc(C)c(C)c1,outcome,[8],inactive
same,outcome,[1],inactive
same,outcome,[2],inactive
same,outcome,[3],inactive
same,outcome,[4],inactive
same,outcome,[5],inactive
same,outcome,[7],inactive
same,outcome,[10],inactive
c1cc(-c2ccncc2)ccn1,outcome,[1],inactive
same,outcome,[2],inactive
same,outcome,[3],inactive
same,outcome,[4],inactive
same,outcome,[5],inactive
same,outcome,[6],inactive
same,outcome,[7],inactive
same,outcome,[9],inactive
Cc1ccc(C(C)C)c(O)c1,outcome,[1],inactive
same,outcome,[2],inactive
same,outcome,[3],inactive
same,outcome,[4],inactive
same,outcome,[5],inactive
same,outcome,[7],inactive
same,outcome,[10],inactive
CCCCC(CC)COC(=O)CC(C(=O)OCC(CC)CCCC)S(=O)(=O)O (configuration not stated),outcome,[1],inactive
same,outcome,[2],inactive
same,AC50,[3],126 µM (active)
same,outcome,[4],inactive
same,AC50,[5],105 µM (active)
same,outcome,[7],inactive
same,outcome,[9],inactive
C[Si]1(C)O[Si](C)(C)O[Si](C)(C)O[Si](C)(C)O1,outcome,[1],inactive
same,outcome,[2],inactive
same,outcome,[3],inactive
same,outcome,[4],inactive
same,outcome,[5],inactive
same,outcome,[7],inactive
same,outcome,[10],inactive
same,outcome,[9],inactive
CCCCc1ccc2c(n1)[C@@H](c1ccc(OC)cc1C[C@H](C)C(=O)O)[C@H](C(=O)O)[C@H]2c1ccc2c(c1)OCO2,outcome,[1],inactive
same,outcome,[2],inactive
same,outcome,[3],inactive
same,outcome,[4],inactive
same,outcome,[5],inactive
same,outcome,[6],inactive
same,outcome,[7],inactive
same,outcome,[10],inactive
same,outcome,[9],inactive
Cc1nc(-c2ccc3c(c2)CCN(CCC2CCC(NC(=O)/C=C/c4ccc(F)cc4)CC2)CC3)no1 (configuration not stated),outcome,[1],inactive
same,outcome,[2],inactive
same,outcome,[3],inactive
same,outcome,[4],inactive
same,outcome,[5],inactive
same,outcome,[7],inactive
COc1ccc(S(=O)(=O)N2C(=O)[C@@](c3ccccc3OC)(N3C[C@H](O)C[C@H]3C(=O)N(C)C)c3cc(Cl)ccc32)c(OC)c1,AC50,[1],86.2 µM (active)
same,AC50,[2],93.2 µM (active)
same,AC50,[3],92.4 µM (active)
same,outcome,[4],inactive
same,AC50,[5],63 µM (active)
same,AC50,[7],78.1 µM (active)
same,outcome,[9],inactive
CCOC(=O)C(C)(C)Oc1ccc(Cl)cc1,outcome,[1],inactive
same,outcome,[2],inactive
same,AC50,[3],115 µM (active)
same,outcome,[4],inactive
same,outcome,[5],inactive
same,outcome,[7],inactive
same,outcome,[9],inactive
Cc1cc(=O)[nH]c(=S)[nH]1,outcome,[1],inactive
same,outcome,[2],inactive
same,outcome,[3],inactive
same,outcome,[4],inactive
same,outcome,[5],inactive
same,outcome,[6],inactive
same,outcome,[7],inactive
same,outcome,[9],inactive
O=c1[nH]cc(F)c(=O)[nH]1,AC50,[1],1.06 µM (active)
same,outcome,[2],inactive
same,outcome,[3],inactive
same,outcome,[4],inactive
same,outcome,[5],inactive
same,outcome,[7],inactive
same,outcome,[10],inactive

# Source: PubChem BioAssay (EPA / NIEHS)
